Screening results from PubChem.
Shown are actives, neighbours in structure and some others; about 7% of the full set was active somewhere.
proKLK7 act = activators of human kallikrein-7 zymogen. P49862. purified proKLK7, EDANS-DABCYL substrate fluorescence; 100% is mature enzyme control, 0% vehicle. activation, % at 7 µM. 370,000 tested, 0.9% active. AID 652039;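 active = activation above the mean of all tested compounds plus 3 SD, computed per campaign excluding outliers beyond control limits, cut at about 13% in these data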
GRIN3A LBD mod = modulates the human NR3A ligand-binding domain | Tm shift relative to glycine control, % at 25 µM | 340,000 tested, 2.5% active | NR3A LBD differential scanning fluorimetry, Tm shift; 0% = protein alone, 100% = glycine-bound protein;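 active = melting temperature shift of at least 10% of the positive control shift, at one fixed dose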
ADAM17 inh = inhibitors of human ADAM17; P78536; recombinant ADAM17, EDANS/DABCYL FRET peptide cleavage; inhibition, % at 6.95 µM; 370,000 tested, 0.83% active; AID 720648;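 active = inhibition above the mean of compounds lying between control limits plus 3 SD, set per campaign, cut at about 8.5% in these data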;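 also: 0% = DMSO-only wells as the low control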
ADAM10 inh = inhibits human ADAM10. O14672. recombinant ADAM10, EDANS/DABCYL FRET peptide cleavage, 3 h. inhibition, % at 7 µM. 370,000 tested, 0.62% active;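 active = inhibition above a per-campaign cutoff equal to the mean of compounds falling between control-based bounds plus 3 SD, cut at about 20% in these data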;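 also: 0% = DMSO wells while the 100% control is not disclosed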
AHR act = activators of human aryl hydrocarbon receptor | P35869 | AHR-responsive luciferase reporter cells, luminescence | activation, % at 5 µM | 320,000 tested, 2.5% active | AID 2796; in the data active = activation above about 47%;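 also: 0% = vehicle wells and 100% = reference agonist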
rCAG RNA binder = r(CAG) repeat RNA binding; TO-PRO-1 dye displacement fluorescence; inhibition, % at 3 µM; 370,000 tested, 1.3% active;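 active = inhibition above the plate cutoff, the mean of all test compounds on that plate plus 3 SD, cut at about 35% in these data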;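 also: 0% = DMSO alone and 100% = 100 µM mitoxantrone as full dye displacement; higher means more dye released from RNA so lower well fluorescence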
proKLK7 act conf = confirmation of human kallikrein-7 zymogen activators; shares compounds with proKLK7 act; purified proKLK7, EDANS-DABCYL substrate fluorescence; scaled: vehicle 0, mature enzyme 100; activation, % at 7 µM; 3,200 tested, 68% active;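 active = activation, as change over the incubation, above the mean of all tested compounds plus 3 SD, cut at about 13% in these data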
EDANS interfere = fluorescence interference counter-screen for KLK7 activators. shares compounds with proKLK7 act. EDANS-DABCYL substrate fluorescence interference, no enzyme, 4 h; solvent 0%, active enzyme control 100%. activation, % at 7 µM. 3,200 tested, 80% active. AID 686952;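 active = activation above the all-compound mean plus 3 SD, ignoring values outside control-based bounds, cut at about 4.8% in these data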;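 also: value is the 4 h activation minus the activation read at time zero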
The depositor's hits bear a star; i = inactive; x = no result given.

SMILES	proKLK7 act	GRIN3A LBD mod	ADAM17 inh	ADAM10 inh	AHR act	rCAG RNA binder	proKLK7 act conf	EDANS interfere
N#CC1=C(N)Oc2cc(N)ccc2C1c1ccc(F)cc1F (stereo not given)	17*	-3	-98	-215	4	2	13*	15*
CCN1C(=O)c2cccc3c(S(=O)(=O)NCc4ccccn4)ccc1c23	53*	0	-223	i	11	0	62*	56*
CCC(C)NC(=O)CNc1nnnn1-c1ccccc1 (stereo not given)	0	x	2	1	x	2	x	x
Nc1c(C(O)(C(F)(F)F)C(F)(F)F)cc(C(O)(C(F)(F)F)C(F)(F)F)c2ccccc12	x	8	x	x	2	x	x	x
O=C(NC1CC1)c1cc2c(s1)-c1ccccc1OC2	47*	-1	i	i	-4	3	75*	87*
CCOCCCn1c(=NC(C)=O)c(C#N)cc2c(=O)n3ccccc3nc21	23*	-1	i	i	-4	-4	6	17*
S=C(Nc1ccccc1)Nc1nc2ccccc2n1CCOc1ccc(Br)cc1	-1	-7	-4	-6	22	5	x	x
Cc1ccc(N2C(=O)NC(NC(=O)C3CC3)(C(F)(F)F)C2=O)cc1 (stereo not given)	0	-4	-1	2	-2	0	x	x
COc1cc2c(cc1OC)CN(c1ccc3ccccc3n1)CC2	42*	-1	-82	-265	7	3	70*	80*
O=C(CCc1ccccc1)N[C@H]1[C@@H](OC(=O)c2ccc([N+](=O)[O-])cc2)CCC[C@]12C(=O)N(Cc1ccccc1)c1ccccc12	0	x	-1	-10	x	5	x	x
N#Cc1cnn2ccc(-c3ccc4c(c3)CCC4)nc12	95*	0	i	i	-1	-1	57*	76*
CC1(C)CC(=O)c2cc(OCC(=O)O)ccc2O1	14*	1	-339	i	-1	-1	42*	48*
COc1ccc(-c2nn(-c3ccccc3)cc2/C=N/O)cc1	1	-1	3	14	38	2	x	x
Cc1ccc(-c2nc3ccc(Br)cn3c2Cc2cccc(Cl)c2)cc1	-3	x	-1	-2	x	26	x	x
CCOc1ccccc1C(=O)Oc1ccc2ccc(=O)oc2c1	190*	-1	-272	i	2	-7	305*	248*
COc1ccc2c(c1OC)C(=O)OC2CC(=O)c1ccc(O)cc1 (stereo not given)	20*	2	0	-1	0	4	7	6.3*
COC(=O)c1sccc1NC(=O)Nc1cccc(OC)c1	0	-1	-5	-3	11	3	x	x
CCc1ccc(C2=CC(c3cc(Br)ccc3F)n3ncnc3N2)cc1 (stereo not given)	13*	-7	-103	-264	11	5	4	4.9*
Cc1ccccc1C(=O)OCC(=O)Nc1cccc(S(=O)(=O)N2CCCCC2)c1	1	x	2	-3	x	5	x	x
COC(=O)[C@]12C[C@H](CC(=O)NCCCN3CCCC3=O)C(=O)N(Cc3ccc(Cl)cc3Cl)C1=C[C@H](COCc1ccccc1)O[C@@H]2C	1	x	-4	-2	x	6	x	x
CCOC(=O)C1CCN(C(=O)C(Cc2ccc3c(c2)OCO3)NC(C)=O)CC1 (stereo not given)	0	x	6	-5	x	5	x	x
N#Cc1cc2ccc(N3CCOCC3)cc2cc1C#N	34*	0	-111	-320	22	8	-88	-48
CC[C@H](C)/C=C(C)/C=C/c1cc2c(cn1)C(=O)[C@@](C)(OC(C)=O)C(O)=C2Cl	86*	x	-61	-231	x	28	108*	123*
CC(C)(C)S(=O)N1Cc2cc(C(=O)Nc3ccc(-c4ccccc4)cc3)nc(-c3cccc(-c4cc5ccccc5o4)c3)c2[C@@H]1CCO (stereo not given in full)	5	x	-6	-34	x	15	x	x
CCNc1sc(C(=O)c2cccs2)c(N)c1C#N	0	-7	-4	5	12	2	x	x
CC(C)n1nnnc1C1(C)CSCC(=O)N1Cc1cccc(F)c1 (stereo not given)	0	x	-1	0	x	7	x	x
